# An excerpt weighted towards active compounds, which were near 2.1% of everything screened.
# TPT1 inhibitor – Candida albicans TPT1 enzyme inhibitors, primary screen, biochemical, fluorescence polarization; tRNA 2'-phosphotransferase TPT1 (Candida albicans SC5314); inhibition, % at 5 µM; AID 1962, 2009; 0.81% of 300,000 active; recombinant caTPT1, FP RNA substrate dephosphorylation;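 active means inhibition above the mean of all tested compounds plus 3 SD, set per screening campaign, cut at about 24% in these data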;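 further: plate controls were DMSO alone for no effect and ferristatin control at 100 nM for full effect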
# Myeloid diff 2 – induction of myeloid progenitor differentiation, primary screen, cell-based, flow cytometry, MLPCN library | ER-HoxA9 myeloid progenitors, lysozyme-GFP differentiation | calls only at 10 µM | 1% of 360,000 active;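 active means normalized GFP-positive differentiation at or above the plate's own cutoff, the solvent-only control mean plus 3 SD; inconclusive means no clear call, values can overlap the other calls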;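 further: cells exposed to compound for four days before flow analysis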
# HNF4A DNA FP – change in binding of human HNF4A to DNA, primary screen, biochemical, fluorescence polarization, FITC-DNA. Hepatocyte nuclear factor 4-alpha (Homo sapiens), P41235. 1 h. activity change, % at 10 µM. 0.3% of 360,000 active. AID 1224865, 2016; in the data active means activity change above about 30%, passing the limit was not always enough
# Rpn11 block – Rpn11 (PSMD14) deubiquitinase inhibitors, primary screen, biochemical, fluorescence polarization, uHTS; AID 588493, 2011; human 26S proteasome, Ub4-pepOG fluorescence polarization; 20S core pre-blocked with epoxomicin; 0.59% of 360,000 active; inhibition, % at 20 µM; 26S proteasome non-ATPase regulatory subunit 14 (Homo sapiens), O00487;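 active means inhibition at 20 µM, scaled to each plate's controls, above about 33%, limit read from the data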
# Target sequence (O00487 whole entry, looked up): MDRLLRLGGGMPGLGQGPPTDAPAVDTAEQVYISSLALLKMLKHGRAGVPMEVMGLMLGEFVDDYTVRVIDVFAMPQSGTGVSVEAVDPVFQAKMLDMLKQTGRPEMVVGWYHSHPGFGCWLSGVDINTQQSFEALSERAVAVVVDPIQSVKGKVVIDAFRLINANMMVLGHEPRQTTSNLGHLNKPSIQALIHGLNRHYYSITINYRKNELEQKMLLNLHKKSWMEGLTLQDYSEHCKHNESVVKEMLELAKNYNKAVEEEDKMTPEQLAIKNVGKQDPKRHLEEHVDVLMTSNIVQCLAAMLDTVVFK
# * = called active by the depositor; i = inactive; ? = inconclusive; . = not tested or not shown; + = active, no number.
SMILES,TPT1 inhibitor,Myeloid diff 2,HNF4A DNA FP,Rpn11 block
CC(=O)Nc1cccc(C(=O)OC(C)C(=O)NC(=O)NC2CCCCC2)c1 (configuration not stated),-4,i,0,5
CC1CCCCN1C(=O)c1ccc(S(=O)(=O)N2CCCCC2C)cc1 (configuration not stated),-2,i,-1,1
O=C(N[C@H]1C/C=C\C[C@@H](CC(=O)N(CCO)Cc2ccccc2)C(=O)NC[C@H](c2ccccc2)OC1=O)OCC1c2ccccc2-c2ccccc21,.,+,0,13
O=[N+]([O-])c1ccc(Oc2cccc3cccnc23)c([N+](=O)[O-])c1,10,+,3,13
CCC(C)N1CCN(S(=O)(=O)c2ccc3ccccc3c2)CC1 (configuration not stated),0,i,1,-5
O=C(N/N=C/c1cc(Cl)cc([N+](=O)[O-])c1O)c1ccc2c(c1)OCO2,3,i,-1,4
Cc1nc(SCc2ccc(Cl)c(Cl)c2)n[nH]1,.,i,118*,-3
Cc1ccc(NC(=S)N2CCN(S(=O)(=O)c3ccccc3)CC2)cc1C,.,i,-3,5
CCOC(=O)c1c(N)n(C2CC(C)(C)NC(C)(C)C2)c2nc3ccccc3nc12,2,i,1,12
COc1ccc(C(=O)NCC(=O)OCC(=O)c2c(C)[nH]c3ccccc23)cc1OC,.,i,2,-2
CCn1c2ccccc2c2cc(NC(=O)c3ccc(Br)o3)ccc21,23,+,31,.
O=C(O)c1cc(S(=O)(=O)NCCOc2ccccc2)ccc1Cl,.,i,0,-3
O=c1[nH]c2cc(S(=O)(=O)CCO)ccc2o1,-4,i,-3,2
CCc1cc2ccc(C)cc2nc1SCC(=O)NC1CCCC1,-4,i,0,5
CN(c1cccc(NC(=O)c2ccc(Cl)c(S(=O)(=O)N3CCOCC3)c2)c1)S(C)(=O)=O,.,+,0,11
O=C(CSc1nnc(-c2c[nH]c3ccccc23)n1C1CC1)NC1CCS(=O)(=O)C1 (configuration not stated),.,i,1,0
Cc1cc(C)c(C#N)c(SCCS(=O)(=O)c2ccc(C(C)(C)C)cc2)n1,3,+,1,-2
CCN1CCN(S(=O)(=O)c2ccc(Cl)c(C(=O)N(CCc3ccccc3)Cc3ccccc3)c2)CC1,.,+,-2,7
CC(C)OCCCn1c(=N)c(C(N)=S)cc2c(=O)n3ccccc3nc21,9,+,0,8
O=C(Nc1ccccc1)C1CCCN1S(=O)(=O)c1ccc(Br)cc1 (configuration not stated),-1,i,0,0
COc1ccccc1Nc1nn2c(=O)c3ccc(C(=O)NCc4cccnc4)cc3nc2s1,-2,?,90*,-1
CN(C)c1cc[n+](CC(=O)c2ccc(Br)cc2)cc1,-1,i,0,-5
O=C(C[N+]12CC[N+](CC(=O)c3ccc(F)cc3)(CC1)CC2)c1ccc(F)cc1,2,i,-2,-1
CCOC(=O)C1=NOC(COc2ccccc2C=O)C1 (configuration not stated),-2,i,-2,7
CCCCNC(=O)c1[nH]c(C)c(C(C)=O)c1C,-2,i,34*,-4
SMILES,TPT1 inhibitor,Myeloid diff 2,HNF4A DNA FP,Rpn11 block
CCC(=O)N1CCc2cc(S(=O)(=O)NC(Cc3ccccc3)C(=O)O)ccc21 (configuration not stated),-1,i,1,-12
COc1ccc(/C=N/NC(=O)CNC(=O)/C=C/c2ccccc2OC)cc1,3,+,4,1
O=C(c1ccccc1Cl)N1CCC(N2CCC(C(=O)N3CCCC3)CC2)CC1,3,i,8,3
CCS(=O)(=O)Nc1cccc(C2=NN(S(C)(=O)=O)C(c3ccccc3)C2)c1 (configuration not stated),0,i,121,9
CN(C)CCNc1ncnc2c1ncn2[C@H]1CN(Cc2cccnc2)C[C@@H](CO)O1,.,i,0,2
O=C(CN1C(=O)CCSc2ccccc21)Nc1ccccc1,-1,i,-7,-10
Cc1ccc(NC(=O)CCC(=O)Nc2nnc(C3CCCCC3)s2)cc1,-6,+,-3,3
CCC(=O)c1cn(/C(=C\C(=O)OC(C)(C)C)CCC(OC)OC)cc1CC,0,+,2,0
NNC(=O)c1cccc(COc2ccc(Br)cc2)c1,1,+,4,1
O=C(CN1CCN(S(=O)(=O)c2ccc(F)cc2)CC1)Nc1ccc(F)cc1F,-3,+,5,-8
CC(/C=C1\SC(=S)N(CCC(=O)Nc2ccccc2O)C1=O)=C\c1ccccc1,18,i,47*,.
CC(=O)Nc1cccc(N/C=C(\C=O)c2nc3ccccc3o2)c1,10,+,3,18
COc1ccc(NC(=O)C2CCCN(C(=O)Nc3ccc(F)cc3)C2)cc1 (configuration not stated),-5,i,-1,-2
COc1ccc([C@H]2CN(c3ccc(OC)cc3)C(=O)[C@@H]2CC(=O)Nc2ccc(Br)cc2)cc1,.,+,3,5
O=C(CSc1ccc2nnc(-c3ccccc3)n2n1)N1CCCCC1,0,i,1,0
C=CCN1CC(C(=O)N2CCC(Cc3ccc(Cl)cc3)(C(=O)OCC)CC2)CC1=O (configuration not stated),-1,i,36*,-3
COc1ccc(/C=C2\C(=O)N(Cc3ccc(F)cc3)CC(=O)N2Cc2ccccc2)cc1,-3,i,1,-5
CC1=C(C(=O)N(C)C)CC(CC(=O)NCCCN(C)C)C(=O)N1Cc1ccccc1 (configuration not stated),.,i,0,-11
CC[N+]1=C(C)C(C)(C)c2cc(C)ccc21,17,+,13,.
CCCCNC1=CC(=O)C(=O)c2ccccc21,-2,+,-3,4
COC(=O)C1=C(C)N(Cc2ccccc2)C(=NCCc2cccnc2)N[C@H]1c1ccc(Br)cc1,.,+,-6,-5
Clc1ccc(-c2cc(-c3nnc4n3CCCCC4)c3ccccc3n2)cc1,-5,+,-1,0
COC(=O)C[C@H]1C=C[C@@H](NC(=O)c2ccncc2)[C@@H](CO)O1,.,i,-3,.
COc1ccc(NC(=O)C2(C)CCN2C(=O)c2ccc(C(C)(C)C)cc2)cc1OC (configuration not stated),.,i,-4,4
CC(/C=N/NC(=O)Cn1cnc2c1c(=O)n(C)c(=O)n2C)=C\c1ccccc1,4,i,2,2
COc1ccc(OC)c(NC(=O)CCN2CC(C)OC(C)C2)c1 (configuration not stated),-3,i,-1,1
COc1ccc(-c2ccc(/C=N/NC(=O)c3cccnc3)o2)c([N+](=O)[O-])c1,.,+,-7,-56
CC(C)(C)c1ccc(C2=NC(=O)C(CC(=O)O)S2)cc1 (configuration not stated),7,+,2,23
CCNc1nc(NCC)nc(N(C)/N=C/c2ccco2)n1,3,i,5,8
COc1ccccc1CCNC(=O)C(=O)NCC1OCCCN1S(=O)(=O)c1ccc(F)cc1C (configuration not stated),0,i,3,-1
